Test results reported in PubChem BioAssay AID2101 (National Center for Advancing Translational Sciences (NCATS), 2009).
About 300 (0.091%) of roughly 330,000 compounds were called active. A call without a number means that no potency is given here. About 4% were inconclusive and are not listed. Many of the other results were omitted from the sample, so actives are more common in it than they were. Values without a mark were called inactive. The call rests on the fitted dose curve; in most records, active means well fitted inhibition curve with a large enough effect; inconclusive means small, poorly fitted or top-dose-only effect, or effect the other way, or another doubt; inactive means no such curve, though single readings can be large or run the other way.

Molecular target: Lysosomal acid glucosylceramidase (Homo sapiens) (UniProt P04062)
Experiment: qHTS Assay for Inhibitors and Activators of N370S glucocerebrosidase as a Potential Chaperone Treatment of Gaucher Disease
Conditions: N370S GC spleen homogenate, 4MU-glucoside fluorescence; series mostly up to 59.4 µM
Potency means the concentration at half of the fitted maximal effect.

| SMILES | activity change, negative = inhibition | Potency |
| --- | --- | --- |
| COc1ccc(-c2nc(-c3ccccc3)oc2Nc2ccc3ccccc3c2)cc1 | inactive | – |
| CCOC(=O)[C@]1(C(/C=C/c2ccco2)NC(=O)OC)CCCC1=O (stereo partly drawn) | 2.17% [at 12.8 µM] | – |
| COc1ccc(CC(N)C(=O)NC2C(O)[C@H](n3cnc4c(N(C)C)ncnc43)O[C@@H]2CO)cc1 (stereo partly drawn) | inactive | – |
| CSc1ccccc1NC(=O)COC(=O)CCCOc1ccc(C)cc1 | inactive | – |
| CO[C@@]12[C@@H](COC(N)=O)C3=C(C(=O)C(C)=C(N)C3=O)N1C[C@@H]1N[C@@H]12 | inactive | – |
| CCOC(OCC)OCC | inactive | – |
| C#CCOCCOCCOCCNc1nc(N2CCN(C(=O)Cn3cc(CCCCN)nn3)CC2)nc(N2CCN(C(=O)[C@H](CCCCN)n3cc(CCC(=O)O)nn3)CC2)n1 | inactive | – |
| CCCN1CCC(=O)N(C(CSc2ccc(C)cc2)Cc2ccccc2)CC1 (stereo not drawn) | inactive | – |
| COc1ccccc1-c1nc(NCCNC(C)=O)c2ccccc2n1 | inactive | – |
| COc1ccc(C2/C=C\CN(C(=O)c3ccc(C)cc3)C(Cc3ccccc3)C(=O)N2Cc2ccc(F)cc2)cc1 (stereo not drawn) | inactive | – |
| Cn1c(N)c(C(=O)COC(=O)c2cc(C(F)(F)F)nc3c(C(F)(F)F)cccc23)c(=O)n(C)c1=O | inactive | – |
| CN(CC(=O)NC(=O)Nc1ccccc1F)Cc1ccccc1 | inactive | – |
| COC(=O)CCc1ccccc1S(=O)(=O)N(CCC(=O)OC)Cc1ccccc1 | inactive | – |
| Cc1ccc(-c2cccc([C@H]3[C@@H]4C=CC[C@@H](C)[C@@H]4C(=O)N3Cc3ccccc3)c2)cc1 | inactive | – |
| CC[C@H](C)[C@H](NC(=O)[C@@H](N)CCC(=O)O)C(=O)N[C@@H](CC(C)C)C(=O)N[C@@H](CC(=O)O)C(=O)N[C@H](C(=O)N1CCC[C@H]1C(=O)N[C@@H](CO)C(=O)N[C@H](C(=O)O)[C@@H](C)O)C(C)C | inactive | – |
| O=C1CC(=O)Nc2cc(S(=O)(=O)N3CCN(c4cccc(C(F)(F)F)c4)CC3)ccc2N1 | – | 14.1 µM (active) |
| COc1cccc(-c2cc(=O)c3cc(NC(=O)c4ccc(C)cc4)ccc3[nH]2)c1 | inactive | – |
| COc1cc2c(cc1OC)CN(C(C)C(=O)Nc1cccc(S(=O)(=O)N3CCOCC3)c1)CC2 (stereo not drawn) | inactive | – |
| COc1ccc(-c2nc3c(c4c2C[C@H](c2ccccc2)OC4)CN(S(=O)(=O)c2c(C)noc2C)CC3)c(C)c1 | -9.78% [at 12.8 µM] | – |

| SMILES | activity change, negative = inhibition | Potency |
| --- | --- | --- |
| N#Cc1cc2[nH]c(=O)c(=O)[nH]c2cc1[N+](=O)[O-] | – | 22.4 µM (active) |
| CC(C)(Oc1ccc(Cl)cc1)C(=O)OCC(=O)NCCc1ccc(S(N)(=O)=O)cc1 | inactive | – |
| NCCC(=O)c1ccccc1N | inactive | – |
| Cc1ccc(C)c(NC(=O)CN(C)C(=O)c2ccc3ncsc3c2)c1 | inactive | – |
| COc1ccc(CNC(=O)COC(=O)c2c(C)nn(-c3ccccc3)c2C)cc1OC | inactive | – |
| Cc1cc(C)cc(C#CC2C=CC(Oc3ccc(C4CCCC4)cc3)C(CO)O2)c1 (stereo not drawn) | 7.35% [at 12.8 µM] | – |
| Cc1csc(SCC(=O)N(c2ccccc2)C(C)C)n1 | inactive | – |
| COc1ccc(CCNC(=O)COC(=O)Cc2cccc(F)c2)cc1 | inactive | – |
| CNC(=O)C1CC(=O)N(c2ccc(OCC(=O)Nc3ccccc3C)cc2)C1 (stereo not drawn) | inactive | – |
| CCOc1ccc(N(CC(=O)NCc2ccc(OC)cc2)S(=O)(=O)c2c(C)noc2C)cc1 | inactive | – |
| C=CCC(C)(O)c1ccco1 (stereo not drawn) | inactive | – |
| CC(=O)N1[C@H](C)C=C[C@]1(Cc1ccccc1)C(=O)NCc1ccccn1 | inactive | – |
| O=c1cc(-c2ccc(O)cc2)oc2c([C@@H]3O[C@H](CO)[C@@H](O)[C@H](O)[C@H]3O)c(O)cc(O)c12 | inactive | – |
| CCOc1ccc(N(CC(=O)Nc2cccc(OC)c2)S(C)(=O)=O)cc1 | inactive | – |
| Cc1ccc(C(=O)NCCN2CCOCC2)cc1C | inactive | – |
| C[C@H]1CC[C@H](C(=O)O)N[C@@H]1c1ccc(C#Cc2ccccc2)cc1 | 5.48% [at 12.8 µM] | – |
| CC(=O)N1CCOc2ccc(S(=O)(=O)N3CCN(c4cccc(C(F)(F)F)c4)CC3)cc21 | inactive | – |
| COc1ccc2c(c1)O[C@@H](c1ccc3c(c1)OCO3)[C@H](OC(=O)NCCc1ccc(OC)c(OC)c1)C2=O | inactive | – |
| Cc1nnc(NC(=O)c2ccc3nccnc3c2)s1 | inactive | – |
